Sampled rows, rich in hits. Any-hit rate of the full collection: about 3.7%.
BoNT F protease: blocks Botulinum neurotoxin F light chain protease | Multiplex microsphere protease cleavage assay, flow cytometry | inhibition, % at 10 µM | 360,000 compounds, 0.22% hits; in the data active = inhibition above about 35%, passing the limit was not always enough; inconclusive = no clear call, values can overlap the other calls
BoNT A protease: BoNT A light chain protease inhibition. multiplex microsphere protease substrate cleavage, flow cytometry. inhibition, % at 10 µM. 360,000 compounds, 0.17% hits. AID 588499
MazEF act: activators of E. coli MazEF toxin-antitoxin RNase | FAM/BHQ RNA-DNA oligo cleavage fluorescence, 5 h | activation, % at 20 µM | 350,000 compounds, 0.32% hits | AID 504720; in the data active = activation above about 50%
Anthrax LF prot: blocks Bacillus anthracis lethal factor protease. multiplex microsphere protease cleavage assay, LF. inhibition, % at 10 µM. P15917. AID 588501. 360,000 compounds, 0.12% hits
Autofluor counter: compound fluorescence in toxin protease inhibitor counterscreen. AID 624483. 360,000 compounds, 3.1% hits. fluorescence intensity (test concentration not listed). compound autofluorescence counterscreen, microsphere flow cytometry; stronger effect = higher value; in the data active = fluorescence intensity above about 16000; inconclusive = no clear call, values can overlap the other calls
Hits are given with their value; i = inactive; ? = inconclusive; nt = no result shown. Cut-off read from the data, not from the text of the source, unless noted: active = inhibition above about 30%; inconclusive = no clear call, values can overlap the other calls; inactive = below that.

SMILES	BoNT F protease	BoNT A protease	MazEF act	Anthrax LF prot	Autofluor counter
O=c1oc(/C=C/c2ccco2)nc2sc3c(c12)CCC3	i	i	141	i	i
COc1ccc(C2=NOC(C(=O)N3CCOCC3)C2)cc1OC (configuration not stated)	i	i	i	i	23787
CCc1nc2ccc(C(=O)NC3CCN(Cc4ccccc4)CC3)cn2c1N(CC)Cc1cccc(Br)c1	i	i	nt	i	i
CC(NC(=O)OCc1ccccc1)C(=O)NCC1CCCO1 (configuration not stated)	i	i	i	i	22834
CC(=O)c1ccc(NC(=O)CSc2nc(C3CC3)nc3ccccc23)cc1	i	i	i	i	i
CC(CC(=O)Nc1ccc2c(c1)c(=O)n(C)n2Cc1ccc(F)cc1)C(F)(F)F (configuration not stated)	i	i	nt	i	i
Cn1nc(C(F)(F)F)c(/C=N/OC(=O)c2ccccc2Cl)c1SCc1ccc(Cl)cc1	i	i	i	i	23366
CCOc1ccc(CCn2c(-c3ccco3)nc3ccccc3c2=O)cc1OCC	i	i	i	i	16599
CCCCn1nnnc1NCc1ccc(N(CC)CC)cc1	i	i	i	i	23951
O=C(c1ccccc1)c1c[nH]c(C(=O)NCCCN2CCOCC2)c1	i	?	i	i	22011
CCN1CCN(C(=O)C2c3cc(OC)c(OC)cc3C(=O)N(C)C2c2ccc(SC)cc2)CC1 (configuration not stated)	i	?	i	i	22280
O=C(NCc1ccc(Cl)cc1)C1C2C=CC3(CN(Cc4cccnc4)C(=O)C13)O2 (configuration not stated)	i	i	i	i	25239
CC1CC2(O)c3no[n+]([O-])c3CCC2N1O (configuration not stated)	i	i	i	i	22460
C=CCn1c(SCC(=O)Nc2ccc(Br)cc2)nc(O)cc1=O	i	i	i	i	i
CN(Cc1ccccc1)C(=O)c1ccccc1NC(=O)C1CC1	i	i	i	i	i
N#Cc1ccc2ccn(CC(=O)NC3CCCCCC3)c2c1	i	i	i	i	21036
CCn1cc(C(=O)OCC(=O)Nc2cccc(S(=O)(=O)N3CCOCC3)c2)c(=O)c2ccc(C)nc21	i	?	i	i	16363
COc1ccc(NS(=O)(=O)c2cccc3cccnc23)cc1	i	i	i	i	i
Cc1c(NC(=O)/C(=C/c2cccs2)NC(=O)c2ccccc2)c(=O)n(-c2ccccc2)n1C	i	i	i	i	i
CCOC(=O)[C@]12CCC=C1N(Cc1ccco1)C(=O)[C@H](CC(=O)NCCc1ccccc1OC)C2	i	i	nt	i	i
COc1ccc2nc(NCc3ccccc3)[nH]c2c1	i	i	i	i	i
O=c1[nH][nH]c2c1C(C1CCCCC1)OC(C1CCCCC1)C2 (configuration not stated)	i	i	nt	i	i
Cc1ccc(C(=O)OCC(=O)Nc2ccc(C)c(S(=O)(=O)N3CCCCC3)c2)o1	i	i	i	i	i
c1coc(CN2CNc3nc4ccccc4n3C2)c1	i	i	i	i	i
COc1ccccc1N/N=C(\C#N)C(=N)N1CCOCC1	i	i	i	i	i
SMILES	BoNT F protease	BoNT A protease	MazEF act	Anthrax LF prot	Autofluor counter
CCNC(=O)c1cc(Br)ccc1Cl	i	i	i	i	16959
O[C@@H]1CN(CC2CCCCC2)[C@@H](c2ccccc2)C[C@H]1n1cc(-c2ccc(F)cc2)nn1	i	i	i	i	i
CC(=NNc1nc2ccccc2s1)c1ccncn1	i	i	i	i	i
COc1ccc(C(C)(C)NC(=O)C2CCC(=O)N(C3CC3)C2)cc1OC (configuration not stated)	i	i	i	i	i
Cc1c(NC(=O)CC(=O)Nc2c(C)n(C)n(-c3ccccc3)c2=O)c(=O)n(-c2ccccc2)n1C	i	i	i	i	i
CCCc1nc(SCC(=O)Nc2nccs2)c2ccccc2n1	i	i	i	i	i
Nc1nnc(C(=O)c2ccccc2N)s1	i	i	i	i	21252
Cc1nn(CCc2n[nH]c(=S)n2C2CCCCC2)c(C)c1Br	i	i	i	i	26154
O=C1CCC(=O)N1c1ccc(S(=O)(=O)Nc2ccc(Br)cc2)cc1	i	i	i	i	i
O=C1NC[C@H](CCCCN2CCN(CCc3ccccc3)C(=O)C2=O)N(CCc2ccccc2)C1=O	i	i	nt	i	i
COc1ccccc1N1CCN(C(=O)c2cc(-c3ccc(Cl)cc3)on2)CC1	i	i	i	i	24151
Cc1sc(NC(=S)NC(=O)c2ccc(C(C)(C)C)cc2)c(C#N)c1C	i	i	i	i	21363
COc1ccc(N=Nc2[nH]c3ccc(C)cc3c2O)cc1	i	i	i	i	i
CN(Cc1ccccc1)C(CNS(=O)(=O)c1ccccc1)c1ccccc1 (configuration not stated)	i	i	i	i	i
Cc1csc(NC(=O)c2sc3nc(-c4cccs4)ccc3c2N)n1	nt	nt	i	nt	nt
COc1ccccc1N1CCN(S(=O)(=O)c2ccc(Br)s2)CC1	i	i	i	i	22653
Cc1ccc(NC(=O)NN2CCN(C)CC2)cc1C	i	i	i	i	i
Cc1noc(C)c1C(=O)Nc1sc(C)c(-c2ccccc2)c1C#N	i	?	i	i	22924
CCOC(=O)C1=C(N)OC2=C(C(=O)CC(C)(C)C2)C1c1ccccc1OCC#N (configuration not stated)	i	i	i	i	20405
O=c1nc2sc3ccccc3n2c(=O)n1-c1ccc(Cl)cc1	i	i	i	i	i
CC(=O)Nc1cccc(NC(=O)NC2CC(=O)N(c3ccc4c(c3)OCCO4)C2)c1 (configuration not stated)	i	i	i	i	i
CN1CCN(C(=O)N(c2ccccc2)c2ccccc2)CC1	?	i	i	i	i
COc1cccc(OCCCN2CCN(S(=O)(=O)c3ccc(NC(C)=O)cc3)CC2)c1	i	?	i	i	20823
CCOC(=O)N1CCN(C(=O)C2CC(c3ccccc3OC)=NO2)CC1 (configuration not stated)	i	i	i	i	20183
CC(C)CCNC(=O)c1ccc2c(c1)ncn2C1CCCCC1	i	i	i	i	19635
SMILES	BoNT F protease	BoNT A protease	MazEF act	Anthrax LF prot	Autofluor counter
N#Cc1ccsc1NC(=O)CSc1ncn[nH]1	i	i	i	i	22762
CSc1ccc(NC(=O)C2(C)CCN2C(=O)Cc2ccc(C(C)(C)C)cc2)cc1 (configuration not stated)	i	i	nt	i	i
CCN(CC)CCCOC(=O)C(OC(C)C)(c1ccccc1)c1ccccc1	43	36	i	i	?
Cc1cc(NC(=O)c2ccccc2)sc1C	i	i	i	i	i
COc1ccc(NS(=O)(=O)Cc2ccccc2Cl)cn1	i	?	i	i	23973
CC(=O)Nc1ccc(S(=O)(=O)N2CCN(CCCOc3ccccc3Cl)CC2)cc1	i	i	i	i	i
Cc1cccc(C)c1N(CC(O)Cn1c2ccccc2c2ccccc21)S(C)(=O)=O (configuration not stated)	i	i	i	i	21877
Cc1cc(C2=CC(=O)C[C@H](c3ccc(F)cc3)C2)ccc1F	i	i	i	i	i
CCOC(=O)C1CCCn2c1nc1sc3c(c1c2=O)CCCC3 (configuration not stated)	i	i	i	i	23606
CNC(=O)ON(C(=O)NC)C1N(C)C(=S)SC1(C)C (configuration not stated)	i	i	i	i	i
Cc1cc2nc(C(C)(C)C)c(Cc3ccccc3C(F)(F)F)n2c(C)c1Br	i	i	nt	i	i

Source: PubChem (several laboratories)
